Assay results: PubChem BioAssay (NCATS)
Records with an inconclusive call do not appear. Activity calls are given as the source filed them. Calls follow the shape of the dose curve; as a rule, active = well fitted curve in the direction sought with a large enough effect; inconclusive = small, poorly fitted or top-dose-only effect, or another doubt; inactive = no such curve, though single readings can be large; an effect the other way counts as inactive or inconclusive.

Tests used:
[1] = Drug repurposing screens with cells derived from glioblastoma tumor samples (AID 1345199); conditions: GBM patient neurospheres viability, ATP luminescence, 48 h; also: nearly all actives have a fitted effect of over 40% in size
In short: (§1)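 Primary testing used CD133+ neurospheres from four GBM patients, seven concentrations, 48 h exposure and ATP-based viability; confirmation added three slower-growing patient lines.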

PA-1 = experiment: Primary qHTS to identify gynecologic anti-cancer compounds using libraries of approved drugs and bioactive compounds (AID 1345084); conditions: Gynecologic cancer cell panel viability, ATPlite luminescence, 48 h; series mostly up to 57.5 µM; also: nearly all actives have a fitted effect of over 55% in size
In short: (§2)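 Five-concentration response, 48 h; readout is ATP-driven luciferase luminescence.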

SKOV3 = experiment: as above; conditions: Gynecologic cancer cell panel viability, ATPlite luminescence, 48 h; series mostly up to 57.5 µM
In short: as §2

Tov-21-G = experiment: as above; conditions: Gynecologic cancer cell panel viability, ATPlite luminescence, 48 h; series mostly up to 57.5 µM
In short: as §2

Tov112D = experiment: as above; conditions: Gynecologic cancer cell panel viability, ATPlite luminescence, 48 h; series mostly up to 57.5 µM
In short: as §2

OV90 = experiment: as above; conditions: Gynecologic cancer cell panel viability, ATPlite luminescence, 48 h; series mostly up to 57.5 µM
In short: as §2

[2] = qHTS assay to identify inhibitors of the type 1 interferon - major histocompatibility complex class I in skeletal muscle: Counter screen cell viability and HiBit confirmation (AID 1347412); conditions: iHSKM muscle cells + IFN-b, HiBiT or CellTiter-Glo, 24 h; for Potency: HiBiT; for activity change, negative = inhibition: Viability, at 45.9 µM (top of the series); as to all read-outs here: nearly all actives have a fitted effect of over 60% in size
In short: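 Luminescence read-out: Nano-Glo HiBiT lytic signal from C-terminally HiBiT-tagged HLA-B in CRISPR-edited human myoblasts, plus CellTiter Glo ATP as viability counter screen. IFN-beta 4.0 ng/ml; 24 hrs treatment at 37 C, 5% CO2.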

astro = control astrocytes; experiment: Drug repurposing screens with cells derived from glioblastoma tumor samples (AID 1345199); conditions: viability, ATP luminescence, 48 h; series mostly up to 45.9 µM; also: nearly all actives have a fitted effect of over 40% in size
In short: as §1

[3] = at 46.1 µM (top of the series), tumour line C
% is scaled to controls: 0 for no effect and ±100 for the full control effect; potency is read from the fitted curve at half-maximal effect.

C[C@]12C=CC(=O)N[C@@H]1CC[C@@H]1[C@@H]2CC[C@]2(C)[C@@H](C(=O)Nc3cc(C(F)(F)F)ccc3C(F)(F)F)CC[C@@H]12
inactive: activity, negative = cell killing [1, 3] -29.8%

C=Cc1cc(O)cc2nc(-c3ccc(O)c(F)c3)oc12
inactive: Potency (PA-1) | Potency (SKOV3) | Potency (Tov-21-G) | Potency (Tov112D)

COc1cc(N2CCC(O)CC2)ccc1Nc1cc(Nc2ccccc2S(=O)(=O)C(C)C)c2cc[nH]c2n1
inactive: Potency (OV90) | Potency (SKOV3) | Potency (Tov-21-G) | Potency (Tov112D)

COC(=O)[C@H](OC(C)=O)[C@H]1C(C)(C)C(=O)[C@H]2CC3=C4CC(=O)O[C@@H](c5ccoc5)[C@]4(C)CCC3[C@@]1(C)C2=O (some centres undefined)
inactive: Potency (OV90) | Potency (SKOV3) | Potency (Tov-21-G) | Potency (Tov112D)

CN(NC(=O)CC(=O)NN(C)C(=S)c1ccccc1)C(=S)c1ccccc1
inactive: Potency (Tov112D)
active: Potency (Tov-21-G) 1120 nM

CON(C)C(=O)N1N=C(c2cc(F)ccc2F)S[C@@]1(CCCN)c1ccccc1
inactive: Potency (OV90) | Potency (SKOV3)

CC(C)=CCC[C@](C)(O[C@@H]1O[C@H](CO[C@@H]2OC[C@@H](O)[C@H](O)[C@H]2O)[C@@H](O)[C@H](O)[C@H]1O)[C@H]1CC[C@]2(C)[C@@H]1[C@H](O)C[C@@H]1[C@@]3(C)CC[C@H](O[C@@H]4O[C@H](CO)[C@@H](O)[C@H](O)[C@H]4O[C@@H]4O[C@H](CO)[C@@H](O)[C@H](O)[C@H]4O)C(C)(C)[C@@H]3CC[C@]12C
inactive: Potency (OV90) | Potency (SKOV3) | Potency (Tov-21-G) | Potency (Tov112D)

CC(=O)c1cnc2ccc(-c3cc(Cl)c(O)c(Cl)c3)nc2c1NC1CCC(CN(C)C)CC1 (centres undefined)
inactive: activity change, negative = inhibition [2] -15.7%
active: Potency (PA-1) 501 nM | Potency (SKOV3) 891 nM | Potency (Tov112D) 447 nM | Potency [2] 99.1 nM

C#C[C@]1(O)CC[C@H]2[C@@H]3CCC4=C/C(=N/O)CC[C@@H]4[C@H]3CC[C@@]21CC
inactive: Potency (OV90) | Potency (SKOV3) | Potency (Tov112D) | activity, negative = cell killing ([1]; at 45.9 µM (top of the series), tumour line B) -7.76% | activity, negative = cell killing [1, 3] -27.9%
active: Potency ([1]; tumour line A) 12600 nM | Potency (astro) 20000 nM

NCc1ccc(OCCCc2sc(-c3ccc4c(c3)/C(=N/Nc3nc5ccccc5s3)CCC4)nc2C(=O)O)cc1
inactive: Potency (PA-1) | Potency (Tov-21-G) | Potency (Tov112D)

COC(=O)[C@@]1(O)C=CC[C@@H]2[C@@]3(C)C[C@@H](c4ccoc4)OC(=O)[C@H]3CC[C@]21C
inactive: Potency (OV90) | Potency (SKOV3) | Potency (Tov-21-G) | Potency (Tov112D)

COC(=O)C1=COC(O[C@@H]2O[C@H](CO)[C@@H](O)[C@H](O)[C@H]2O)/C(=C\COC(=O)c2ccc(OC3OC(CO)C(O)C(O)C3O)c(OC)c2)C1CC(=O)OCCc1ccc(O)cc1 (some centres undefined)
inactive: activity change, negative = cytotoxicity (OV90) 1.39% [at 11.6 µM] | activity change, negative = cytotoxicity (PA-1) -0.972% [at 11.6 µM] | activity change, negative = cytotoxicity (Tov-21-G) 2.92% [at 11.6 µM] | activity change, negative = cytotoxicity (Tov112D) 6.58% [at 11.6 µM]

CC1(C)OC(=O)C(OCC2CC2)=C1c1ccc(S(C)(=O)=O)cc1
inactive: Potency (OV90) | Potency (PA-1) | Potency (Tov-21-G) | Potency (Tov112D)

Cc1cn2c(N)c(Cl)cc(C(=O)NCC3CCN(CC(C)C)CC3)c2n1
inactive: Potency (PA-1) | Potency (SKOV3) | Potency (Tov-21-G) | Potency (Tov112D)

CCCOc1ccn2c(C(C)=O)cc(-c3ccccc3S(C)(=O)=O)c2c1
inactive: Potency (OV90) | Potency (PA-1) | Potency (Tov-21-G) | Potency (Tov112D)

CN(C)C/C=C/C(=O)Nc1ccc(C(=O)Nc2cccc(Nc3ncc(Cl)c(-c4c[nH]c5ccccc45)n3)c2)cc1
inactive: activity change, negative = inhibition [2] -19.3%
active: Potency (PA-1) 891 nM | Potency (Tov112D) 631 nM | Potency [2] 442 nM

CC1CCC2(C(=O)OC3OC(COC4OC(CO)C(O)C(O)C4O)C(O)C(O)C3O)CCC3(C)C(=CCC4C5(C)CCC(O)C(C)(C(=O)O)C5CCC43C)C2C1(C)O (centres undefined)
inactive: activity change, negative = cytotoxicity (OV90) 27% [at 11.6 µM] | activity change, negative = cytotoxicity (PA-1) -0.862% [at 11.6 µM] | activity change, negative = cytotoxicity (Tov-21-G) 6.67% [at 11.6 µM] | activity change, negative = cytotoxicity (Tov112D) -8.14% [at 11.6 µM]

COc1cc(C(C)=O)ccc1O[C@@H]1O[C@H](CO[C@@H]2O[C@@H](C)[C@H](O)[C@@H](O)[C@H]2O)[C@@H](O)[C@H](O)[C@H]1O
inactive: Potency (OV90) | Potency (Tov-21-G) | Potency (Tov112D)

CCn1c2ccccc2c2cc(CNC)ccc21
inactive: Potency (PA-1) | Potency (SKOV3) | Potency (Tov-21-G) | Potency (Tov112D)

C[C@@H]1O[C@@H](OC[C@H]2O[C@@H](OCCc3ccccc3)[C@H](O)[C@@H](O)[C@@H]2O)[C@H](O)[C@H](O)[C@H]1O
inactive: Potency (OV90) | Potency (SKOV3) | Potency (Tov-21-G) | Potency (Tov112D)

Cc1cc(C(=O)NNCc2ccccc2)no1
inactive: activity, negative = cell killing ([1]; at 20 µM (top of the series), tumour line C) -3.86% | activity, negative = cell killing ([1]; at 21.2 µM (top of the series), tumour line B) -7.11% | activity, negative = cell killing ([1]; at 21.2 µM (top of the series), tumour line D) -19.1% | activity, negative = cell killing ([1]; at 21.3 µM (top of the series), tumour line A) -21.8%
